Compounds without any hit were thinned out: in the full panel of roughly 79,000, 15% have a hit. Calls of active or inactive are those of the source. Cut-off read from the data, not from the text of the source: active = growth inhibition above about 70%; inactive = the rest.
Columns and labels:
[1] = NCI Yeast Anticancer Drug Screen. Data for the rad50 strain (AID 155);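 note: 0% = growth of vehicle-only cultures of the same strain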; settings: S. cerevisiae rad50 strain growth inhibition, hits give high values
Summary of the method: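 Yeast carrying a defined DNA repair defect were exposed to test compounds, and growth was compared with vehicle-treated controls to give percent inhibition.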

[2] = NCI Yeast Anticancer Drug Screen. Data for the mec2-1 strain (AID 157); settings: S. cerevisiae mec2-1 strain, hits give high values
Summary of the method: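 Cells of the genetically defined mec2-1 yeast strain are incubated with test compound. Inhibition of growth is calculated against vehicle-treated controls.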

[3] = NCI Yeast Anticancer Drug Screen. Data for the sgs1 mgt1 strain (AID 161);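 note: 0% = growth of cultures given vehicle only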; settings: S. cerevisiae sgs1 mgt1 strain, hits give high values
Summary of the method: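 Inhibition of yeast growth, normalised to vehicle-treated controls, is reported for a strain bearing genetic alterations in DNA damage repair.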

[4] = NCI Yeast Anticancer Drug Screen. Data for the cln2 rad14 strain (AID 165);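 note: 0% = growth equal to vehicle treated cultures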; settings: S. cerevisiae cln2 rad14 strain, hits give high values
Summary of the method: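 The screen exposed genetically defined yeast (cln2 rad14) to test compounds and scored growth inhibition relative to vehicle-treated controls.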

[5] = NCI Yeast Anticancer Drug Screen. Data for the bub3 strain (AID 167); settings: S. cerevisiae bub3 mutant strain, hits give high values
Summary of the method: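 Compounds were applied to a genetically altered yeast strain carrying a cell-cycle control defect. Growth inhibition was scored against vehicle-treated controls.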

[6] = NCI Yeast Anticancer Drug Screen. Data for the mlh1 rad18 strain (AID 175); settings: S. cerevisiae mlh1 rad18 strain growth inhibition, hits give high values
Summary of the method: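 Compound-treated yeast growth, normalised to vehicle controls. Strain bears defined DNA repair mutations.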

[7] = at 5.0 µM (retest, dose inferred, filed as 0.5)
[8] = at 50.0 µM (retest, dose inferred, filed as 5.0)

Measured: growth inhibition

O=C(COC(=O)C(c1ccccc1)c1ccccc1)c1ccc(Br)cc1
active: [5]; at 50.0 µM 88%
inactive: [1]; [7] -2% | [1]; [8] 28% | [1]; at 50.0 µM 45.9% | [2]; [7] -1% | [2]; [8] 23% | [2]; at 50.0 µM 11% | [3]; [7] 0% | [3]; [8] 35% | [3]; at 50.0 µM -4.25% | [4]; [7] -5% | [4]; [8] 28% | [4]; at 50.0 µM 11.1% | [5]; [7] 10% | [5]; [8] 62% | [6]; [7] -1% | [6]; [8] 27% | [6]; at 50.0 µM 20.9%

O=C(O)CN(CCN1CC(=O)OC(=O)C1)CCN1CC(=O)OC(=O)C1
active: [1]; at 50.0 µM 89.9% | [2]; at 50.0 µM 88.5% | [3]; at 50.0 µM 86.5% | [4]; at 50.0 µM 70.5% | [5]; [8] 88% | [5]; at 50.0 µM 72.5% | [6]; at 50.0 µM 84.3%
inactive: [1]; [7] 4% | [1]; [8] 61% | [2]; [7] -1% | [2]; [8] 49% | [3]; [7] 8% | [3]; [8] 29% | [4]; [7] -8% | [4]; [8] 46% | [5]; [7] 4% | [6]; [7] 8% | [6]; [8] 41%

CC(=O)Oc1ccc2ccccc2c1CN(Cc1c(OC(C)=O)ccc2ccccc12)C(C)=O
inactive: [1]; [7] 9% | [1]; [8] 64% | [2]; [7] 9% | [2]; [8] 53% | [3]; [7] 4% | [4]; [7] 3% | [5]; [7] 3% | [6]; [7] 11% | [6]; at 50.0 µM 55%
active: [1]; at 50.0 µM 88.8% | [2]; at 50.0 µM 72.8% | [3]; [8] 84% | [3]; at 50.0 µM 89.6% | [4]; [8] 88% | [4]; at 50.0 µM 93.8% | [5]; [8] 80% | [5]; at 50.0 µM 93.8% | [6]; [8] 85%

O/N=C(/CCc1ccccc1)c1ccccc1
inactive: [1]; [7] 7% | [2]; [7] 2% | [3]; [7] 5% | [4]; [7] -2% | [4]; [8] 56% | [5]; [7] -2% | [6]; [7] 2%
active: [1]; [8] 84% | [1]; at 50.0 µM 97.1% | [2]; [8] 70% | [2]; at 50.0 µM 97% | [3]; [8] 76% | [3]; at 50.0 µM 97.2% | [4]; at 50.0 µM 93.2% | [5]; [8] 71% | [5]; at 50.0 µM 95.7% | [6]; [8] 71% | [6]; at 50.0 µM 97.2%

Clc1nssc1=Nc1nonc1-c1ccccc1
active: [1]; [8] 99% | [1]; at 50.0 µM 88.7% | [2]; [8] 100% | [2]; at 50.0 µM 91.2% | [3]; [7] 86% | [3]; [8] 100% | [3]; at 50.0 µM 79.9% | [4]; [8] 96% | [5]; [7] 97% | [5]; [8] 99% | [5]; at 50.0 µM 79.7% | [6]; [8] 98% | [6]; at 50.0 µM 92.2%
inactive: [1]; [7] 59% | [2]; [7] 64% | [4]; [7] 68% | [4]; at 50.0 µM 48.6% | [6]; [7] 49%

O=C1NCCCNCCCNCCCNC(=O)c2cccc1n2
inactive: [1]; [7] 32% | [1]; [8] 30% | [1]; at 50.0 µM -41.7% | [2]; [7] 23% | [2]; [8] 21% | [2]; at 50.0 µM -30.6% | [3]; [7] 21% | [3]; [8] 24% | [3]; at 50.0 µM -18.1% | [4]; [7] 18% | [4]; [8] 28% | [4]; at 50.0 µM 5.3% | [5]; [7] 23% | [5]; [8] 26% | [5]; at 50.0 µM 0.55% | [6]; [7] 29% | [6]; [8] 26% | [6]; at 50.0 µM -15.2%

CN1C(=O)c2cccc3cc([N+](=O)[O-])cc(c23)C1=O
active: [1]; [8] 80% | [1]; at 50.0 µM 82.7% | [2]; [8] 76% | [3]; at 50.0 µM 85.8% | [4]; [8] 80% | [5]; [8] 88%
inactive: [1]; [7] 6% | [2]; [7] -16% | [2]; at 50.0 µM 29.1% | [3]; [7] 6% | [3]; [8] 69% | [4]; [7] 17% | [4]; at 50.0 µM 56.6% | [5]; [7] 3% | [5]; at 50.0 µM 64% | [6]; [7] 15% | [6]; [8] 53% | [6]; at 50.0 µM 56.6%

Cc1ccc(C(OS(=O)(=O)c2ccc(C)cc2)C(F)(F)F)cc1 (stereo not given)
active: [3]; at 50.0 µM 72.9%
inactive: [1]; [7] -1% | [1]; [8] -2% | [1]; at 50.0 µM 62.6% | [2]; [7] -11% | [2]; [8] -1% | [2]; at 50.0 µM 52.5% | [3]; [7] -4% | [3]; [8] -13% | [4]; [7] 3% | [4]; [8] -2% | [4]; at 50.0 µM 15.1% | [5]; [7] 0% | [5]; [8] 37% | [5]; at 50.0 µM 1.7% | [6]; [7] 19% | [6]; [8] 2% | [6]; at 50.0 µM 66.2%

OCC1CCCCCCCCCCC1
inactive: [1]; [7] -2% | [2]; [7] 0% | [2]; [8] 66% | [3]; [7] 1% | [3]; [8] 22% | [4]; [7] 1% | [4]; [8] 30% | [5]; [7] 10% | [5]; [8] 58% | [6]; [7] -1% | [6]; [8] 51%
active: [1]; [8] 90% | [1]; at 50.0 µM 98.2% | [2]; at 50.0 µM 75.2% | [3]; at 50.0 µM 94.3% | [4]; at 50.0 µM 92.3% | [5]; at 50.0 µM 94.7% | [6]; at 50.0 µM 89.2%

OCCN1COc2cc3c(cc2C1)OCN(CCO)C3
inactive: [1]; [7] 1% | [1]; [8] 11% | [1]; at 50.0 µM 17.4% | [2]; [7] -4% | [2]; [8] 1% | [2]; at 50.0 µM -4.9% | [3]; [7] -1% | [3]; [8] 14% | [3]; at 50.0 µM 13.2% | [4]; [7] 3% | [4]; [8] -5% | [4]; at 50.0 µM 42.9% | [5]; [7] 1% | [5]; [8] -3% | [5]; at 50.0 µM -6.35% | [6]; [7] -5% | [6]; [8] 10% | [6]; at 50.0 µM 16.2%
